Out of some 2,300 compounds screened, about 1,000 (43%) were called active. So high a share suggests a set chosen from earlier hits. Only a sample is shown. A number with no mark means an inactive call.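 The calls were made as follows: active = compounds inhibiting the enzyme by at least 50% at 15 µM in any one of the replicates; inactive = the rest.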
What follows are compounds tested against Fatty acid synthase (Homo sapiens) (UniProt P49327) (assay: FAS thioesterase domain inhibitors, confirmation, biochemical, fluorescence intensity, single concentration (AID 624325;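 also: 0% = enzyme with DMSO only and 100% = wells lacking enzyme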)). Settings: recombinant FAS-TE, OMFH fluorogenic substrate, at 15 µM, stronger effect = higher value.
Sequence of Fatty acid synthase (Homo sapiens) (P49327 whole entry, looked up, the tested form may be a part): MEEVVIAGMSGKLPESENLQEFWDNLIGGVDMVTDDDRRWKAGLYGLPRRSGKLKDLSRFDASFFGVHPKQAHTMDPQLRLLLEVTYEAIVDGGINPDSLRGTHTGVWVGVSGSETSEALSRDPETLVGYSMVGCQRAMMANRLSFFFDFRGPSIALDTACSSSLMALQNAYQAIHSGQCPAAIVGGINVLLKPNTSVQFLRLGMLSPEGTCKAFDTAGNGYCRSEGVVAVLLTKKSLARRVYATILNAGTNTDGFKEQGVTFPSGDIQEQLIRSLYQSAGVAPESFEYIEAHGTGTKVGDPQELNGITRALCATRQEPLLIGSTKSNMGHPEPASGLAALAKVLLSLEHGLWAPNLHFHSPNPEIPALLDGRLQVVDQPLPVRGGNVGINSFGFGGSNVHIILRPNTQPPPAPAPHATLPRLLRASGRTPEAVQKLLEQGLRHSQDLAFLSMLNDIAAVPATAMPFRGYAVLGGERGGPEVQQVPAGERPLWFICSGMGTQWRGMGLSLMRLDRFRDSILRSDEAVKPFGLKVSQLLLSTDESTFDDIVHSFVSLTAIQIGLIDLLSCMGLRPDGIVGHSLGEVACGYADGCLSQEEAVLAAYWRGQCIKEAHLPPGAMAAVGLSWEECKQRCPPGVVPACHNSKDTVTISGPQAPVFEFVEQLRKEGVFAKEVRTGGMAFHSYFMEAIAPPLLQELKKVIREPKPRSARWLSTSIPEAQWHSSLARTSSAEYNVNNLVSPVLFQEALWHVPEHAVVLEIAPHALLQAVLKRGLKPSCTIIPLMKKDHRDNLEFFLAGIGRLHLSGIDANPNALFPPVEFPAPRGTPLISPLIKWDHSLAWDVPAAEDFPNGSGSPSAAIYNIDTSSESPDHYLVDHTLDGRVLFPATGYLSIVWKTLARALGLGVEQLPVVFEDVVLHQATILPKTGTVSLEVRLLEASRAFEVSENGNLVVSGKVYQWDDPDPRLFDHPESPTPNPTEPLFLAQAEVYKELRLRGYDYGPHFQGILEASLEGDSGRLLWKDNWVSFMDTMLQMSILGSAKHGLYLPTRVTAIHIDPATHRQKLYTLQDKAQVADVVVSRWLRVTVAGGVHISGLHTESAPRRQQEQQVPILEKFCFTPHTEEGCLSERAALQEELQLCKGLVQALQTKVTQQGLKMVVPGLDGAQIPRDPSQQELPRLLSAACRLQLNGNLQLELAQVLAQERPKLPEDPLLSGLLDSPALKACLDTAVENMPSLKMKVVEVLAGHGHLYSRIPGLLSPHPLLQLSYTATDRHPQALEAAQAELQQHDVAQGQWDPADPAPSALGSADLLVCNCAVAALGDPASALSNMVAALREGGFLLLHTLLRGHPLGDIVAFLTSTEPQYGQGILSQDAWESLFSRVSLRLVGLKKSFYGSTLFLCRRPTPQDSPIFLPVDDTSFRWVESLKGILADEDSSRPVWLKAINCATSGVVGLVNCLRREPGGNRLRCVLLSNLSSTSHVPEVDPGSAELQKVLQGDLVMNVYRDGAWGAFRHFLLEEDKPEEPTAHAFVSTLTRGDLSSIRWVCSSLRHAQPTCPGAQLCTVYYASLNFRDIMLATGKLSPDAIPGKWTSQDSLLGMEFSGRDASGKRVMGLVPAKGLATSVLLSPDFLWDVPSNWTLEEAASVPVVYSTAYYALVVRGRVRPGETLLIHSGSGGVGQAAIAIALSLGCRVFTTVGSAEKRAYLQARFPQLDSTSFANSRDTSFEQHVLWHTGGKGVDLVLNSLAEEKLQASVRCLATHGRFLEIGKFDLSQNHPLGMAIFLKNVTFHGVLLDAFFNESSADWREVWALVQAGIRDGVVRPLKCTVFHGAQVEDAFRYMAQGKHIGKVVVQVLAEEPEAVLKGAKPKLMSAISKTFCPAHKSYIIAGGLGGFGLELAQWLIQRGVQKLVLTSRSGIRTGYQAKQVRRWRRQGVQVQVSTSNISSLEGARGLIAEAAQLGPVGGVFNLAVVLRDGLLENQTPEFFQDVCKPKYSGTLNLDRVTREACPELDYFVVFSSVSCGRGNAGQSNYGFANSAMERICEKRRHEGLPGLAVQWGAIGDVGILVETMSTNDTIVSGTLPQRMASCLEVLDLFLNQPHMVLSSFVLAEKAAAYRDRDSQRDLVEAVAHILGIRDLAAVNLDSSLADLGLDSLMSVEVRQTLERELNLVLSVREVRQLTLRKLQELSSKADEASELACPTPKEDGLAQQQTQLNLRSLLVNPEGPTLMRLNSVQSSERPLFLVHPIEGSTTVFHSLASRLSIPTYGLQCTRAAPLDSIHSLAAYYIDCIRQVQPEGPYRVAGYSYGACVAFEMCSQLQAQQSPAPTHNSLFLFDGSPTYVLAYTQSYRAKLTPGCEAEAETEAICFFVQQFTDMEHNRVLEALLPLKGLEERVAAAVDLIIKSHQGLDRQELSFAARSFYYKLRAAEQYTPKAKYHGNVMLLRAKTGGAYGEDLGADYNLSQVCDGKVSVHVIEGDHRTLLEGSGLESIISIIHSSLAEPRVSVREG
In the case of `CCOC(=O)[C@]12Cc3ccccc3[C@H]1N(C1CCCCC1)C(=O)c1cc(OC)ccc12`, the inhibition is reported as 53% (active). In the case of `COc1cccc(C(c2nnnn2-c2ccc3c(c2)OCCO3)N2CCC3(CC2)C(=O)NCN3c2ccccc2)c1OC` (stereo not drawn), the inhibition is reported as 8.72%. With `COc1ccc(-n2nnnc2C(c2cccc3ccccc23)N2CCC(n3c(=O)[nH]c4ccccc43)CC2)cc1` (stereo not drawn) the inhibition was 34.4%.

— PubChem BioAssay AID624325 (Sanford-Burnham Center for Chemical Genomics, 2012)
